# Bioassay records deposited in PubChem BioAssay by National Center for Advancing Translational Sciences (NCATS).
# Only some compounds are listed: those with a hit (about 9.4% of all), similar ones and a draw of the others.
# Rab9 prom act – qHTS Assay for Rab9 Promoter Activators | Huh7 Rab9 promoter-luciferase reporter, luminescence, 24 h | Potency, µM (doses to about 9.22 µM), for the others: at the top dose activation, negative = inhibition, hits mostly activators | AID 485297, 2010 | 320,000 tested, 2.8% active; also: % of control where 0% means no effect; nearly all actives have a fitted effect of over 60% in size
#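 Using Huh7 cells stably transfected with Rab9 promoter–luciferase, compounds were incubated 24 h at 37 °C, 5% CO2; luciferase luminescence was read 10 min after reagent addition.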
# SMN2 splice enh – qHTS Assay for Enhancers of SMN2 Splice Variant Expression | AID 1458, 2008 | 210,000 tested, 2.8% active | HEK293 SMN2-luciferase splicing reporter, luminescence, 30-36 h | Potency, µM (top dose mostly 46.1 µM), for inactives: top-dose activity change, positive = activation, usual class: activators; also: % of control where 0% means no effect; nearly all actives have a fitted effect of over 55% in size
#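 qHTS luciferase splicing reporter: luminescence rises when SMN2 exon 7 is included in transfected HEK293 cells. Compound exposure lasted 30-36 h at 37C, with 4.5 mM final sodium butyrate as control, followed by a ONE-Glo read.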
# ELG1 genotox – qHTS screen for small molecules that induce genotoxicity in human embryonic kidney (HEK293T) cells expressing luciferase-tagged ELG1; HEK293T ELG1-luciferase reporter, luminescence, 16 h; Potency, µM (top dose mostly 46 µM), for the others: at the highest dose activity change, positive = activation, hits mostly activators; 330,000 tested, 1.3% active; also: % of control where 0% means no effect; nearly all actives have a fitted effect of over 60% in size
#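 Cells (2,000/well) expressing the ELG1-luciferase fusion are dosed by pin tool and kept 16 hr at 37 °C, 5% CO2. Signal comes from ONE-Glo luciferase reagent after 30 min at room temperature.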
# NPC1 prom act – qHTS Assay for NPC1 Promoter Activators. Huh7 NPC1 promoter luciferase reporter, 24 h. 320,000 tested, 2.4% active. Potency, µM (top dose mostly 9.22 µM), for the others: top-dose activation, actives largely listed as activators; also: % of control where 0% means no effect; nearly all actives have a fitted effect of over 60% in size
#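 Huh7 cells stably carrying NPC1 promoter–luciferase, plated in Opti-MEM with 10% FBS for 2 h, were exposed to compound in DMSO for 24 h at 37 °C; luciferase reagent was added for 10 min and luminescence read.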
# FLuc modulator – qHTS profiling assay for firefly luciferase inhibitor/activator using purifed enzyme and Km concentrations of substrates (counterscreen for miR-21 project); Luciferin 4-monooxygenase (Photinus pyralis), P08659; purified FLuc, Km substrates, luminescence inhibition; Potency, µM (doses to about 57.5 µM), inactives show top-dose activity change, negative = inhibition, actives largely listed as inhibitors; 360,000 tested, 6.9% active;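 also: plate controls were vehicle for no effect and reference inhibitor for full effect; nearly all actives have a fitted effect of over 55% in size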
# Target sequence (P08659 whole entry, looked up): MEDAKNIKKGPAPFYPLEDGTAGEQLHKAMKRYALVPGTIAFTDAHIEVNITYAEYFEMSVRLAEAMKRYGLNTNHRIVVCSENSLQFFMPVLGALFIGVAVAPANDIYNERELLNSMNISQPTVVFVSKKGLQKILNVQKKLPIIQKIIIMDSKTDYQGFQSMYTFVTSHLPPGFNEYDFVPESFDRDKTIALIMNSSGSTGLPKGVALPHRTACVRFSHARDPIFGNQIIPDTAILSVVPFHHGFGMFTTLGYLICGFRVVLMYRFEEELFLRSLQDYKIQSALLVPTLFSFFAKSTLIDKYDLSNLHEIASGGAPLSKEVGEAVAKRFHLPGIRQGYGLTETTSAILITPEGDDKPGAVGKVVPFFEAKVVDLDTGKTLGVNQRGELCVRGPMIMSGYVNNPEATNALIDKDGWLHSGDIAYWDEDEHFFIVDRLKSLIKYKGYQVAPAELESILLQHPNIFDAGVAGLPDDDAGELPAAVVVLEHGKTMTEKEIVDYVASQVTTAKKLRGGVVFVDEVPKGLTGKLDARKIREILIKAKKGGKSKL
#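 Biochemical qHTS of compounds, final roughly 60 µM downward over six points, against 10 nM purified firefly luciferase using Km concentrations of substrates (10 uM D-luciferin, 10 uM ATP) in Tris acetate pH 7.5 buffer; luminescence output.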
# ELG1 DNA repair – qHTS screen for small molecules that inhibit ELG1-dependent DNA repair in human embryonic kidney (HEK293T) cells expressing luciferase-tagged ELG1; HEK293T ELG1-luciferase reporter, luminescence, 16 h; DNA damage induced by 5-fluorouridine; Potency, µM (top dose mostly 46.1 µM), without a hit: at the highest dose activity change, negative = inhibition, most hits filed as inhibitors; 330,000 tested, 2.3% active; also: % is scaled to controls: 0 for no effect and ±100 for the full control effect; nearly all actives have a fitted effect of over 55% in size
#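 Overnight (16 hr) co-exposure of 2,000 cells/well to 5-fluorouridine and compound at 37 °C preceded detection. Luciferase was quantified via ONE-Glo luminescence; loss of signal denotes inhibition.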
# * marks the source's active call; other numbers are inactive results; ? = inconclusive; . = no result given; [ ] = dose if it differs, or a comment. Calls follow the shape of the dose curve; as a rule, active = well fitted curve in the direction sought with a large enough effect; inconclusive = small, poorly fitted or top-dose-only effect, or another doubt; inactive = no such curve, though single readings can be large; an effect the other way counts as inactive or inconclusive. Potency is read from the fitted curve at half-maximal effect.
SMILES,Rab9 prom act,SMN2 splice enh,ELG1 genotox,NPC1 prom act,FLuc modulator,ELG1 DNA repair
Cc1ccccc1-c1nnc(-c2ccccc2C)o1,?,22µM*,?,?,6.7µM*,?
CC(C)c1c(O)ccc2c1CCC1[C@@](C)(C=O)CCC[C@@]21C (stereo partly specified),.,-18%,.,.,.,.
O=C(Nc1cccc(Br)c1)c1cc(-c2ccc3c(c2)OCCO3)on1,.,.,.,.,0.67µM*,.
CC1(C)CC(=O)c2cc(-c3nc(-c4ccc(Br)cc4)cs3)c(=O)n(-c3ccccc3)c2C1,.,-1%,.,.,-1%,.
Cc1noc(NS(=O)(=O)c2ccc(N/C=C/C(=O)c3ccncc3)cc2)c1C,-9%,3%,3%,1%,-2%,-2%
COC(=O)[C@H](COC(C)(C)C)NC(=O)O[C@@H]1C(=O)c2cc(Br)ccc2O[C@H]1c1cccc(OC)c1,.,8%,.,.,.,.
COc1ccc(CCN2C(=O)C(Oc3ccccc3C)C2c2ccc3c(c2)OCO3)cc1 (stereo unspecified),-1%,-20%,-10%,2%,2%,16µM*
CCCn1c2ccccc2c2cnn(CC(=O)N(CCCOC)Cc3ccco3)c(=O)c21,.,.,.,.,-8%,.
Cc1cc(/C=N/Nc2nc(N)ncc2[N+](=O)[O-])c(C)n1-c1cccc(C(F)(F)F)c1,0.45µM*,.,?,0.89µM*,1.5µM*,?
CC(C)Cn1c(SCC(=O)Nc2cccc(S(N)(=O)=O)c2)nc2ccccc2c1=O,-4%,5%,-2%,-7%,-5%,16µM*
Cc1cc(C(=O)COC(=O)c2ccc[nH]c2=O)c(C)n1-c1ccc(Br)cc1,?,?,11%,22%,?,?
COc1cccc(OC)c1C(=O)Nc1ccc(C)cc1C(=O)c1ccccc1,1%,-30%,-6%,1%,2%,16µM*
CCOC(=O)c1c(C)nc2c3ccccc3ccn12,2.2µM*,13µM*,4.1µM*,18%,3.8µM*,?
Cc1nc2ccc(S(=O)(=O)Nc3cccc(-c4nc5cccnc5s4)c3)cc2s1,-6%,-29%,-1%,-4%,-20%,3%
CC(C)c1ccc(CCNC(=O)c2ccc([N+](=O)[O-])cc2)cc1,-4%,-28%,-5%,-3%,-4%,9.2µM*
Cc1c(C)c2ccc(OCC(=O)Nc3nccs3)cc2oc1=O,0.5µM*,.,1µM*,0.28µM*,0.95µM*,?
CSc1nc2ccc3nc(NC(=O)c4cccs4)sc3c2s1,4µM*,7%,?,3.2µM*,2.1µM*,?
CCc1ccc(NC(=O)CSc2nc(=O)n(Cc3ccncc3)c3c2CCC3)cc1,.,.,.,.,0%,.
COc1ccc(-c2nnc(SCC(=O)c3ccc([N+](=O)[O-])cc3)o2)cc1OC,.,2%,.,.,1%,.
CC(C)n1c(-c2ccc(N(C)C)cc2)nc2ccccc21,?,10%,18%,1%,7.6µM*,?
O=c1/c(=C/c2ccccc2)sc2nnc(-c3cccs3)n12,-6%,.,0%,0%,-18%,24%
CC(=O)c1cccc(NC(=O)c2cc(-c3ccco3)on2)c1,3%,.,?,-3%,2.4µM*,2%
CCN(CC)c1ccc2cc(-c3nnc(-c4ccccc4)o3)c(=O)oc2c1,?,11µM*,?,2.8µM*,?,?
CC(C)COc1ccc(C(=O)N2CCCCC2CCN2CCCCC2)cc1 (stereo unspecified),.,-11%,.,.,-1%,.
CCCc1nc2c(sc3nc4c(cc32)COC(C)(C)C4)c(=O)n1Cc1ccco1,-3%,-17%,-3%,-2%,-1%,0%
SMILES,Rab9 prom act,SMN2 splice enh,ELG1 genotox,NPC1 prom act,FLuc modulator,ELG1 DNA repair
COc1ccc(Cc2nc(C(=O)Nc3ccccc3)cs2)cc1,22%,-67%,0%,?,19µM*,?
CNc1nc(NCc2ccccc2)nc(N)c1[N+](=O)[O-],-1%,.,18µM*,-2%,6%,?
COc1ccc(-c2ccc(C(=O)O)o2)c([N+](=O)[O-])c1,-2%,13%,-3%,-4%,-20%,8%
O=C(O)c1ccccc1N/N=C/c1cc(Br)cc(Br)c1O,1.4µM*,.,?,1.6µM*,7.6µM*,?
CCOC(=O)c1cc(S(=O)(=O)N2CCN(c3ccccc3F)CC2)[nH]n1,.,.,.,.,-20%,.
Cc1ccccc1CN1CCc2c(OCC(=O)N3CCCc4ccccc43)cccc2C1=O,-7%,-69%,-14%,-1%,3%,?
Fc1ccc(-c2nnc3ccc(N4CCc5ccccc5C4)nn23)cc1,3%,-36%,-11%,-4%,0%,18µM*
O=C(COc1ccc2oc(-c3ccccc3)cc(=O)c2c1)Nc1ccccc1,-5%,0%,9%,-2%,-22%,?
Cc1nc(-c2ccc(NC(=O)/C=C\C(=O)O)cc2)cs1,1%,14%,11%,0%,9.5µM*,?
CCC(=O)N1CCN(c2ccc(NC(=O)COc3ccccc3[N+](=O)[O-])cc2)CC1,-1%,-57%,-12%,-8%,2%,23µM*
COc1cc(C=C2C(=O)c3ccccc3C2=O)cc(OC)c1OC,1%,-21%,?,-9%,?,10%
